Common to all, as to assay type: functional
In assay [1] the target is Solute carrier family 2, facilitated glucose transporter member 1 (Homo sapiens) (UniProt P11166). The experiment in a line: ST_JUDE_LEISH: Cytotoxicity at 2uM final concentration against transgenic Leishmania Mexicana promastigotes LmGLUT1 that are glucose transport deficient and complemented with the human glucose transporter GLUT1. Activity is measured by DNA content using SYBR green in vitro.

In assay [2] the target is Hexose transporter 1 (Plasmodium falciparum) (UniProt O97467). The experiment in a line: ST_JUDE_LEISH: Cytotoxicity at 2uM final concentration against transgenic Leishmania Mexicana promastigotes LmPfHT that are glucose transport deficient and complemented with the Plasmodium falciparum hexose transporter. Activity is measured by DNA content using SYBR green in vitro.

For assay [3], the target named is Glucose transporter (Leishmania mexicana) (UniProt O61059). The experiment in a line: ST_JUDE_LEISH: Cytotoxicity at 2uM final concentration against transgenic Leishmania Mexicana promastigotes LmGT2 that are glucose transport deficient and complemented with the L. Mexicana glucose transporter 2. Activity is measured by DNA content using SYBR green in vitro.

34 compounds from ChEMBL document CHEMBL3433997, “St. Jude Leishmania screening dataset” (2016) can be followed below.

Each structure is given as a SMILES string.

The term inhibition denotes the change of the read-out against control, counted positive when it falls.

Chain of Solute carrier family 2, facilitated glucose transporter member 1 (Homo sapiens) (P11166 whole entry): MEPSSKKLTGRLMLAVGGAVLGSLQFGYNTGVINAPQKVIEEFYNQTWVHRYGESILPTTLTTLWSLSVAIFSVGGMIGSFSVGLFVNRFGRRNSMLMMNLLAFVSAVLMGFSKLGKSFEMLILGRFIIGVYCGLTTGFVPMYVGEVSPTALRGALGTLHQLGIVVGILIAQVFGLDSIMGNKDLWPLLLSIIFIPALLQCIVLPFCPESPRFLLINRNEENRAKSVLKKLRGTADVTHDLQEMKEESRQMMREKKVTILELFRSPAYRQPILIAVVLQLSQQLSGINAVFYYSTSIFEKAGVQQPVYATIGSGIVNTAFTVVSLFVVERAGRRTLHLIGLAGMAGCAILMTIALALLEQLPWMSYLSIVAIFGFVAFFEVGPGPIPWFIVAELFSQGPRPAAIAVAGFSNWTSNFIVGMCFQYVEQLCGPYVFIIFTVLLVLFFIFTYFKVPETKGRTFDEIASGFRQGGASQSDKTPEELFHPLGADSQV

As to `O=C(Nc1ccccc1)N(Cc1cccc(-c2cccc(CNCCc3ccccc3)c2)c1)C1CCN(Cc2ccccc2)CC1`, the inhibition in assay [1] turned out to be 7.12%; in assay [2] it was 2.49%; in assay [3] it was 4.94%.

On to `CC(C)(C)c1ccc(-c2cc(C(=O)N[C@@H](CO)C(=O)O)on2)cc1.CC(C)(C)c1ccc(-c2nocc2C(=O)N[C@@H](CO)C(=O)O)cc1`, for which the values for the inhibition in assay [1], in assay [2] and in assay [3] were 4.07%, 3.4% and 6.48%, respectively.

`CN(C)Cc1ccc(CNC2CCN(Cc3ccccc3Cl)CC2)cc1`: the inhibition in assay [1] was 18.4%; in assay [2], 13.8%; in assay [3], 13.4%.

Regarding `CC(=O)N/N=C/[C@H](CCc1ccccc1)NC(=O)[C@H](CC(C)C)NC(=O)c1ccc(F)cc1`, the figures for the inhibition in assay [1], in assay [2] and in assay [3] were 6.34%, 4.34% and 4.68%, respectively.

As to `COc1cccc(OC)c1-c1ccccc1NC(=O)N1CCCc2cc(C)ccc21`, the values for the inhibition in assay [1], in assay [2] and in assay [3] were 2.46%, 2.69% and 2.07%, respectively.

Regarding `O=C(Nc1ccc(Cl)c(Cl)c1)N1CCC(CNCc2cccc([N+](=O)[O-])c2)CC1`, the inhibition came out at 3.92% in assay [1], 4.18% in assay [2] and 5.3% in assay [3].

On to `CC(C)(CNCc1cccc(Oc2ccccc2)c1)c1nc(-c2ccnc(N)n2)c(-c2ccc(Cl)c(O)c2)[nH]1`, for which the inhibition in assay [1] is -0.85%; in assay [2], -0.2%; in assay [3], -0.78%.

Take `CN(c1ccccc1)c1ccnc(NC(=N)Nc2ccc(Cl)cc2)n1`: the inhibition in assay [1] was 5.16%; in assay [2], 5.4%; in assay [3] it was 5.1%.

Take `c1cc(CN2CCN(c3ccncc3)CC2)cc(-c2cccc(-c3nc4ccccc4[nH]3)c2)c1`: the inhibition in assay [1] was found to be 2.65%; in assay [2] it was 2.34%; in assay [3], 1.32%.

Consider `c1cncc(CCNCc2ccc(-c3cccc(-c4nc5ccccc5[nH]4)c3)cc2)c1`, for which the inhibition was -0.73% in assay [1], 0.67% in assay [2] and -0.38% in assay [3].

As to `COc1ccc2nccc(N(C)CC3(O)CCC(NCc4cc5c(cn4)OCCO5)CC3)c2n1` (configuration not stated), the inhibition in assay [1] is 1.51%; in assay [2] it was 1.7%; in assay [3], 1.71%.

On to `CN(c1ccc2c(c1)nc(NC(=O)C1(c3cc(F)ccc3F)CC1)n2C)c1ccnc(Nc2cccc(CS(C)(=O)=O)c2)n1`, for which the figures for the inhibition in assay [1], in assay [2] and in assay [3] were -0.91%, 0.33% and -1.29%, respectively.

Regarding `O=C(CSc1cccc[n+]1[O-])c1ccc(Cc2ncc(C(F)(F)F)cc2Cl)s1`, the inhibition worked out at 9.45% in assay [1], 9.48% in assay [2] and 10.7% in assay [3].

Take `COc1cc(CN2CCC(NC(=O)[C@H](Cc3ccccc3)NC(=O)Nc3ccc(Oc4ccccc4)cc3)C2)ccc1O` (some centres not stated): the inhibition was 0.58% in assay [1], 1.77% in assay [2] and -3.37% in assay [3].

With `CN(C)c1ccc(CN2CCC(NC(=O)c3ccc(-c4ccc(N(C)C)cc4)s3)CC2)cc1`, the inhibition in assay [1] was 1.4%; in assay [2], -0.22%; in assay [3], -0.4%.

Take `CCOc1cc(/C=N/Nc2nc3ccccc3[nH]2)ccc1OCc1ccc([N+](=O)[O-])cc1`: the results for the inhibition in assay [1], in assay [2] and in assay [3] were 5.62%, 4.53% and 4.41%, respectively.

On to `CCc1ccc(CN2CCC(NC(=O)c3ccc(-c4ccccc4F)s3)CC2)cc1`, for which the inhibition in assay [1] is 0.37%; in assay [2], 0.03%; in assay [3], -5.91%.

Take `O=C(Nc1ccc(OC2CCN(CC3CC3)CC2)c(Cl)c1)c1ccc2ncccc2c1`: the inhibition is 8.41% in assay [1], 9.49% in assay [2] and 7.58% in assay [3].

As to `CC1CN(Cc2cccc(-c3ccc(-c4nc5cc(F)ccc5[nH]4)cc3)c2)CC(C)O1` (configuration not stated), the figures for the inhibition in assay [1], in assay [2] and in assay [3] were 3.14%, 1.73% and 2.23%, respectively.

As for `CC1CC1C(=O)NC1CCN(CC2(c3ccccc3)CCCCC2)CC1` (configuration not stated), the inhibition was 0.87% in assay [1], 1.18% in assay [2] and -0.67% in assay [3].

For the compound `Cc1ccc(NC(=O)C(C)Sc2nnc(-c3ccccc3Br)[nH]2)cc1` (configuration not stated), the inhibition in assay [1] was -1.5%; in assay [2] it was -2.48%; in assay [3], -0.33%.

`CN(Cc1ccc(NC(=O)CCC2CCN(C(=O)/C=C/c3ccc(Cl)c(Cl)c3)CC2)cc1)C1CCOCC1`: the results for the inhibition in assay [1], in assay [2] and in assay [3] were 4.84%, 5.1% and -1.91%, respectively.

Turning to `COc1cc(Nc2nccc(N3CCC(NC(=O)Nc4cc(C)ccc4C)C3)n2)cc(OC)c1OC` (configuration not stated), the figures for the inhibition in assay [1], in assay [2] and in assay [3] were 1.64%, 1.62% and 2.46%, respectively.

Turning to `O=C1COc2cc(Cl)c(CNC3CCN(CCc4ccnc5c(F)cc(F)cc45)CC3)nc2N1`, the inhibition in assay [1] stood at 2.1%; in assay [2], 2.94%; in assay [3] it was 1.57%.

As to `O=C(Cc1cn(-c2ccccc2)nc1-c1ccc(Cl)cc1)Nc1nccs1`, the inhibition was 7.92% in assay [1], 8.35% in assay [2] and 7.98% in assay [3].

`Cc1cccc(-n2nc(C)c3c2NC(=O)CC3C(=O)c2ccc(Cl)s2)c1` (configuration not stated): the results for the inhibition in assay [1], in assay [2] and in assay [3] were 1.99%, 4.4% and 2.73%, respectively.

As for `CC(CN1CCN(C)CC1)C(=O)Nc1ccc(-c2cccc(-c3nc4cc(F)ccc4[nH]3)c2)cc1` (configuration not stated), the inhibition in assay [1] was found to be 2.46%; in assay [2], 2.1%; in assay [3], 5.11%.

As to `O=C(/C=C/c1ccc(F)cc1)NC1CCC(CCN2CCc3ccc(-n4cccn4)cc3CC2)CC1` (configuration not stated), the inhibition in assay [1] was 11.7%; in assay [2], 12.9%; in assay [3], 7.81%.

`Cc1nc(C(C)Nc2nncc(-c3ccc(Cl)cc3)n2)cs1` (configuration not stated): the results for the inhibition in assay [1], in assay [2] and in assay [3] were 1.13%, 0.17% and 1.17%, respectively.

In the case of `Cc1ccc(C(=O)Nc2ccc(Nc3ccnc4cc(-c5ccncc5)ccc34)cc2O)cc1`, the results for the inhibition in assay [1], in assay [2] and in assay [3] were -0.09%, -0.05% and 1.37%, respectively.

Turning to `N#Cc1ccc2c(c1)CN(C1CCC(NC(=O)C3=Cc4cc(Cl)ccc4OC3)CC1)CCC2` (configuration not stated), the results for the inhibition in assay [1], in assay [2] and in assay [3] were 8.34%, 6.19% and 5.6%, respectively.

In the case of `O=C1OC(c2cc3ccccc3n2S(=O)(=O)c2ccccc2)(c2cc3ccccc3n2S(=O)(=O)c2ccccc2)c2ccccc21`, the inhibition was found to be 1.65% in assay [1], 1.8% in assay [2] and 2.01% in assay [3].

As to `NC(=O)C1CCN(Cc2cccc(-c3cccc(-c4nc5cc(F)ccc5[nH]4)c3)c2)CC1`, the inhibition is -0.94% in assay [1], 1.68% in assay [2] and 1.45% in assay [3].

For the compound `COC(=O)[C@@H](NC(=O)[C@H](CC(C)C)Nc1ccc(C#N)c2ccccc12)c1ccc(O)cc1`, the inhibition was 1.02% in assay [1], 0.76% in assay [2] and -2.23% in assay [3].
